Reference: PubChem BioAssay AID1823 (The Scripps Research Institute Molecular Screening Center, 2009)
The campaign covered roughly 16,000 compounds. About 70 (0.4%) were called active. The sample as a whole holds a higher share of actives than the screen did. Values without a mark were called inactive. Rule as the data show it: active = inhibition above about 75%; inactive = the rest.

Experiment: counter-screen for Nox1 inhibitors: inhibitors of luminol chemiluminescence (AID 1823)
Settings: HRP/luminol/H2O2 chemiluminescence counterscreen; at 6.7 µM; hits give high values

| SMILES | inhibition |
| --- | --- |
| COc1ccc(CCNC(=O)c2ccccc2-c2ccccc2C(=O)O)cc1OC | -7.76% |
| O=S(=O)(Oc1cccc(C(F)(F)F)c1)c1cc(S(=O)(=O)c2ccccc2)cs1 | 3.95% |
| CCOC(=O)c1cc(C)n(-c2cccc([N+](=O)[O-])c2)c1-c1ccccc1 | 1.22% |
| FC(F)(F)c1cccc(-n2c(-c3ccncc3)n[nH]c2=S)c1 | 97.8% (active) |
| CCCCc1c(O)cc(-c2ccccc2)n(Cc2ccccc2)c1=O | 7.84% |
| O=C(Nc1ccccc1C(=O)NCc1c(F)cccc1Cl)c1ccccc1Cl | 4.86% |
| COc1ccc(C2CC(c3cccs3)=Nc3ccccc3S2)c(Cl)c1OC (stereo not drawn) | -0.88% |
| Cc1c(N/N=C(\C#N)c2nc3ccccc3[nH]2)c(=O)n(-c2ccccc2)n1C | 7.97% |
| CC(=O)c1cc([N+](=O)[O-])c(NC2CCCCC2)s1 | 3.91% |
| O=C(NCc1csc(-c2cccs2)n1)Nc1ccccc1-c1ccccc1 | 0.51% |
| C/C(=N\O)C(C)(C)Nc1ccc(C(C)(C)C)cc1 | -0.65% |
| CSc1n[nH]c(=O)n1-c1cccc(C(F)(F)F)c1 | 1.69% |
| CNC(=O)c1ccccc1Sc1ccccc1C(=O)NC | -0.03% |
| O=C(O)CSC(SCC(=O)O)c1ccc2c(c1)OCO2 | 0.02% |
| c1ccc2sc(-c3csc(-c4ccc5c(c4)OCCO5)n3)nc2c1 | 3.06% |
| Cc1ccc(S(C)(=O)=NC(=O)NS(=O)(=O)Oc2ccc(Cl)cc2Cl)cc1 (stereo not drawn) | 2.88% |
| Cc1ccc(Oc2c(C)[nH]c(=S)[nH]c2=O)cc1 | -0.85% |

| SMILES | inhibition |
| --- | --- |
| COc1cccc(C(=O)c2sc3nsc(SCc4ccc(F)cc4)c3c2N)c1 | 9.11% |
| O=C(Nc1ccc(Cl)cc1)c1csc(COc2ccc3nonc3c2)n1 | 3.82% |
| CC1(NC(=O)OCc2ccccc2)CC1NC(=O)OCc1ccccc1 (stereo not drawn) | 1.98% |
| OCCNC(=S)Nc1ccccc1-c1ccccc1 | 0.57% |
| CC(C)S(=O)(=O)/C(C#N)=C/c1ccccc1OC(F)(F)F | -0.54% |
| CO/N=C(/C)c1ccc2c(c1)CCO2 | -0.06% |
| COc1ccc(Cc2nnc(SC)[nH]c2=O)cc1 | 1.75% |
| O=C(NCCO)NCCSc1ccc(F)cc1 | -2.48% |
| CC(C)(C)c1ccc(C(=O)CC(N)=O)cc1 | 6.19% |
| N#C/C(=C\c1ccsc1Sc1ccc(Cl)cc1)S(=O)(=O)c1ccc(Cl)cc1 | 2.56% |
| O=C(CSc1ccc(Cl)cc1)NCCSCc1ccco1 | -0.61% |
| CNC(=O)NNC(=O)Cn1nnc(N2CCCCC2)n1 | 14.1% |
| CCOC(=O)c1c(-c2ccco2)csc1NC(=O)Nc1ccc(Cl)cc1 | 3.19% |
| CC(=O)Nc1ccc(NC(=O)c2cc(C)ccc2[N+](=O)[O-])c(C)c1 | 0.85% |
| O=[N+]([O-])c1ccc(-c2ccc(I)cc2)cc1 | -6.68% |
| CC1=NCCNC(C)=C1N1CCOCC1 | -0.98% |
